Assay results: the supplement of paper PMC12669032

Each compound was assayed on Coprococcus comes (assay: growth AUC relative to DMSO control (median of replicates) (fraction); higher = more growth (less inhibition), active = hit call of the paper). Settings: 20 µM; 24 h;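 active = AUC reduced over 20% with Padj below 0.05 in at least 2 of 3 replicates; inactive = otherwise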.
Procedure, shortened: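 Gut bacterial monocultures were grown anaerobically at 37 °C in mGAM from a starting OD600 of 0.05 with 20 µM compound (1% DMSO), in round-bottom 96-well plates under pierced gas-permeable seals, and OD600 was read hourly for 24 h. With the minimum OD set to 0, area under the growth curve was normalised to the plate median of solvent-only wells, or to row and column medians on the industrial chemical plate. Each value is the median of three biological replicates grown on separate days.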

Growth AUC, inactive:
C#CCOC(=O)[C@@H](C)Oc1ccc(Oc2ncc(Cl)cc2F)cc1 0.978
c1ccc2cc3c(ccc4ccccc43)cc2c1 1
CN(C)C=O 1.04
COc1nc(N)nc(NC(C)(C)C)n1 1.03
Cc1ccc(Cl)cc1 1
O=C(O)Cc1c(Cl)ccc(Cl)c1Cl 0.959
O=c1oc(-c2ccccc2)nc2ccccc12 0.996
COC(=O)c1cccc(C)c1S(=O)(=O)NC(=O)Nc1nc(OCC(F)(F)F)nc(N(C)C)n1 0.967
COc1cc(OC)nc(NC(=O)NS(=O)(=O)Nc2ccccc2C(=O)N(C)C)n1 0.994
O=S(Cc1ccc(Cl)cc1)c1ccc(Cl)cc1 (stereo not drawn) 1
CCOc1ccc2c(c1)C(C)=CC(C)(C)N2 1.03
CC(C)COC(=O)COc1cc(Cl)c(Cl)cc1Cl 1
CN(C)C(=O)Nc1cc(C(C)(C)C)on1 0.99
C=CCc1ccc(OC)c(OC)c1 1.01
CCNc1nc(NCC)nc(OC)n1 1.05
CCOC(=O)c1nc(C(Cl)(Cl)Cl)n(-c2ccc(Cl)cc2Cl)n1 0.946
Oc1ccc2ccccc2c1N=Nc1ccccc1 0.858
O=C(Nc1ccc(Cl)cc1C(O)c1ccccc1)c1ccncc1 (stereo not drawn) 1.04
